Reference: PubChem BioAssay AID1578 (Sanford-Burnham Center for Chemical Genomics, 2009)
Where “and” joins values, the source holds several entries; their conditions need not be identical. Equal values may be shown once. Hit rate of the full screen: of about 290,000 compounds, about 3,000 (1%) were called active. Rule as the data show it: active = inhibition mostly above about 36% (no sharp cut-off); inactive = mostly below about 34%. The full list was thinned out, with actives kept by preference.

experiment: inhibition of NOD1-driven NF-kB reporter – cell-based, luminescence, uHTS, primary screen (AID 1578); details: NOD1-driven NF-kB luciferase reporter cells, at 4 µM, hits give high values;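 also: HEK-293T reporter cells stimulated with the NOD1 agonist gamma-tri-DAP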

inhibition, inactive:
COC(=O)c1cc(-c2ccc(F)cc2)n(-c2ccccc2)n1 -3.9%, COc1cc(/C=N/c2oc(-c3ccccc3)cc2C#N)ccc1O -15.3%, COC(=O)c1ccccc1NC(=O)C(C)n1nc(C)c2c(C)n(-c3ccccc3)nc2c1=O (stereo unspecified) 7.4%, O=C(O)CSc1cc(NS(=O)(=O)c2ccc(Br)cc2)c2ccccc2c1O 5.8%, COc1ccc2c(c1)c(CC(=O)Nc1ccc(C)cc1)c(C)n2C(=O)c1ccc(Cl)cc1 24.5%, CN(C)Cc1ccc(CNC(=O)COc2ccc3ccccc3c2)cc1 -35.8%, O=C(NC1CCCCCC1)c1cc(S(=O)(=O)N2CCCCC2)ccc1N1CCOCC1 -7.1%, Cc1noc(NC(=O)c2cccc(C(F)(F)F)c2)c1Cl -5.6%, O=C(NC1CCCCC1)C1CCN(c2ncccn2)CC1 -38.7%, O=C(Nc1ccon1)C12CC3CC(C1)CC(n1cnc([N+](=O)[O-])n1)(C3)C2 -18.8%, CC(C)CSC1=NSC2=NC(=O)/C(=C\c3cccs3)C(=N)N12 41.8%, O=C(C1=C(c2ccccc2)C(=O)c2ccccc2C1=O)c1ccccc1 1.2%, COc1cc(CN2CCN(CCOCCO)CC2)cc(OC)c1OC -4.8%, CCOC(=O)Cn1cncc1-c1ccc([N+](=O)[O-])cc1 10.5%, CC(=O)c1c(C)[n+]([O-])c2ccc3c(non3O)c12 -20%, C=CCNC(=S)N/N=C/c1ccc(-c2cccc([N+](=O)[O-])c2)o1 -8.7%, CC(=O)Nc1cccc(NC(=O)COc2ccccc2C)c1 40.3%, O=C1c2ccccc2-c2c1cccc2C(=O)N1CCCCC1 -12.6%, Nc1ccc(-c2nc3ccc(N)cc3s2)cc1 -7.4%, O=C(Nc1ccccc1C(=O)O)c1ccc(Br)c(S(=O)(=O)NCc2ccccc2)c1 -0.6%, Cc1nn(C)cc1CNC(=O)c1ccc(Br)o1 -3.1%, Cc1c(CCO)c(=O)[nH]n1S(=O)(=O)c1ccc(Cl)cc1Cl -2.3%, NC1=NC(=O)/C(=C/c2cccc(F)c2)S1 -12%, COc1ccc(/C=N/Nc2snc(SC)c2C#N)cc1OC -0.1%, Cc1ccc(C(=O)CSc2cc(C)nc(SCC(=O)c3ccccc3)n2)cc1 61.4%, Cc1ccccc1N(C(=O)c1ccccn1)C(C(=O)NCc1ccccc1)c1ccncc1 (stereo unspecified) -21.2%, COc1cc(OC)cc(-c2nnc(SCC(=O)N(Cc3ccccc3)C(C)(C)C)o2)c1 14.6%, COc1cc(S(=O)(=O)NCc2ccc3c(c2)OCO3)ccc1Cl -0.2%, CC(=O)c1cc2c(cc1NC(=O)CCCC(=O)O)OCO2 -9.2%, CC(Cl)C(=O)N1c2ccccc2CCc2ccccc21 (stereo unspecified) 19.8%, Cc1ccc(-c2nc3ccc(Cl)cc3c(=O)n2O)cc1 1.3%, COC(=O)N/N=C(\C)c1ccc2ccccc2c1OC(F)F -30%, O=C(Nc1ccc(Oc2ccc(Cl)cc2)c(Cl)c1)c1cc(I)cc(I)c1O -14.3%, C/C(=N\NC(=O)c1cc2ccccc2cc1O)c1cccs1 5.7%, O=C(O)c1cccc(NS(=O)(=O)c2cc(S(=O)(=O)c3ccc(Cl)cc3)ccc2Cl)c1 0.3%, Cc1csc2c(N3CCN(C(=O)Nc4ccccc4)CC3)ncnc12 7.4%, CCOC(=O)c1c(NC(=O)CC)sc2c1CCN(Cc1ccccc1)C2 -21.7%, CCCN1C(=O)/C(=C/c2ccc3c(c2)OCO3)NC1=S -29.7%, CC(C)C(NC(=O)C(C)N1C(=O)c2ccccc2C1=O)c1ccccc1 (stereo unspecified) -7.4%, CCNC(=S)N/N=C/c1cn(Cc2ccc(F)cc2)c2ccccc12 10.8%, Nc1nc(Cl)cc(N2CCC(c3cc(-c4ccc(Cl)cc4Cl)n[nH]3)CC2)n1 34.5%, CCCc1nnc(NC(=O)Cn2c(=O)oc3cc(Br)ccc32)s1 -17.9%, C=CCn1c(SCc2nc3cc(C(F)(F)F)ccc3c(=O)[nH]2)nc2sc(CC)cc2c1=O -9.3%, O=C(COC(=O)c1cc([N+](=O)[O-])ccc1Cl)NC1CCCC1 1.2%, CCOC(=O)N1CCN(C(=O)CSc2ccc3nnc(-c4cccnc4)n3n2)CC1 -22.3%, CCN1CCN(C(=O)c2ccc3c(c2)N(Cc2ccc(C)cc2)CCS3)CC1 -18.4%, CCOC(=O)c1ccccc1Nc1cn(C(C)=O)c2ccccc12 -3.8%, CC(=O)Nc1cc2nn(-c3ccccc3)nc2cc1Cl -27.6%, O=C(Nc1cc(-c2ccccc2)[nH]n1)c1ccc(Cl)cc1 4.7% and -2.2%, CCN(Cc1ccncc1)Cc1nc(CC2CC2)no1 -8.9%, Cc1c(CCC(=O)O)c(=O)n2c([nH]c3ccccc32)c1C#N 0.9%, Cc1ccc(NC(=S)NC(NC(=O)N(C)C)C(Cl)(Cl)Cl)cc1 (stereo unspecified) -18.2%, C=CCn1c(COc2ccccc2)nnc1SC(C)C(=O)N/N=C/c1cc(Cl)ccc1O (stereo unspecified) 2%, COc1cccc(C(=O)Nc2nnc(S(=O)(=O)N(C)Cc3ccc(F)cc3)s2)c1 16.8%, Cc1nnc(NC(=O)c2cccc(S(=O)(=O)N3CCc4ccccc43)c2)s1 11.7%, CN(C)CC(CCCCC(CN(C)C)C(=O)c1ccccc1)C(=O)c1ccccc1 (stereo unspecified) -4.1%, N#Cc1c(-c2ccccc2)cc(-c2ccccc2)nc1SCc1nnc(-c2ccccc2)o1 12.9%, CCCn1c(C)nc2cc(Cl)c(N3CCN(c4nc(-c5ccc(C)cc5)cs4)CC3)cc21 23.3%, Cc1oc(-c2ccccc2Cl)nc1CN1CCCCC1CO (stereo unspecified) -13.9%, CCOCCCNC(=S)NNC(=O)CCn1nc(C)c(Br)c1C -19.5%, Cc1cc(Br)c(S(=O)(=O)NCc2ccncc2)cc1C 26%, CCN1CCc2c(OCc3ccc(C)cc3)cccc2C1=O 2.6%, COc1ccc(NC(=O)CN(C)C(=O)c2ccc(-c3cccc(C(F)(F)F)c3)o2)cc1 -14.7%, COc1ccc(C(=O)Nc2c(N)nc(SCC(=O)N3CCCCCC3)[nH]c2=O)cc1OC -4.3%, Cc1cccc(-c2noc(-c3ccc4c(c3)OCO4)n2)c1 -27.9%, Cc1cc(C(F)(F)F)nn1CC(=O)NNC(=S)NCC(C)C -1.1%, CCCNC(=O)c1onc(CSc2nc3ccccc3[nH]2)c1C(=O)NCCC 11.1%, CCOC(=O)c1sc(-c2ccc(F)cc2)cc1N -18.5%, CC(C)CCn1c(O)c(N=NC(=O)c2ccco2)c2ccccc21 24.4%, N/C(=N\OC(=O)c1ccc([N+](=O)[O-])cc1Cl)c1ccccn1 45.8%, COc1ccc(C(=O)c2no[n+]([O-])c2C(=O)c2ccc(OC)cc2)cc1 6.8%, O=C(O)c1cccc(NC(=S)N/N=C/c2cccnc2)c1 -15.4%, COc1ccc(-c2c(C#N)c(N)nc(Sc3ccc(Cl)cc3)c2C#N)cc1 -0.6%, O=C(Nc1ccc(C(=O)N2CCOCC2)cc1)Nc1cccc(Cl)c1 -21.7%, COc1cc(CN2CCCC(N3CCN(c4ccc(F)cc4)CC3)C2)ccc1F (stereo unspecified) 61.4%, CC(=O)c1c(C)[nH]c(C(=O)Nc2ccc(C)c(S(=O)(=O)N(C)C)c2)c1C -63.3%, CC(C)(C)n1cc(S(=O)(=O)c2ccccc2)[nH]c1=O -26.3%, Cc1nccn1CCCNC(=O)C1CCC(=O)N(Cc2ccccc2F)C1 (stereo unspecified) -13.5%, C=CCn1cnc2c(nnn2-c2ccc(C)c(C)c2)c1=O -34.3%, COc1ccccc1NS(=O)(=O)c1ccc2c(c1)NC(=O)C(C)S2 (stereo unspecified) 49.3%, O=C(NCc1ccco1)C12CN(Cc3ccccc3)CC1C(c1ccc([N+](=O)[O-])cc1)=NO2 (stereo unspecified) 10.3%

inhibition, active:
CCOC(=O)c1c(C)sc2c1N(C(=O)CCl)c1cc(Cl)ccc1S2 55.3%, COc1ccc(/C=N/NC(=O)C2C3CCCCC32C)cc1OC (stereo unspecified) 47.1%, C/C(=N\N=C(/N)SC1CC(=O)N(c2ccc(Br)cc2)C1=O)c1cccs1 (stereo unspecified) 87.7%, Cn1ncc(Br)c1C(=O)N/N=C/c1cccc(OC2CSC2)c1 60.4%, Cc1cc(O)c(C(=O)/C=C/c2ccc(Cl)cc2)c(=O)o1 46.1%, Cc1c(C(=O)Nc2ccc3c(c2)OCCO3)sc2nc(-c3ccccc3)cn12 79.1%, COc1ccccc1C(=O)NC(=S)/C=C1/N(C)c2ccccc2C1(C)C 90.4%, CC1CCc2nc(/C(C#N)=C/c3ccncc3)sc2C1 (stereo unspecified) 64.3%, O=C1c2ccccc2C(=O)C2OC12 (stereo unspecified) 70.9%, CCCCCCCn1c(NC(=O)CC)nc2ccccc21 109%, Cc1ccc(NC(=O)c2cc(-n3cnnc3)ccc2Cl)c(C)c1 63.4%, Cc1cc(C(=O)COC(=O)c2ccco2)c(C)n1Cc1ccco1 45.8%, COc1ccc(C(=O)NNC(=O)Nc2ccc(Cl)cc2)cc1 91.6%, N#Cc1cc(-c2ccccc2)oc1/N=C/c1ccccc1O 49.6%, O=S(=O)(CC(CN1CCCC1)N1CCCC1)c1ccc2ccccc2c1 (stereo unspecified) 51.2%, Cc1ccc(C(=O)CSc2nc(-c3ccccc3)cc(=O)[nH]2)cc1 64.8%, Cc1ccc(C)c(OC(=O)c2ccncc2)c1 54.5%, O=C(NCc1ccccc1)c1c(Cl)nc(Cl)c(Cl)c1Cl 54.5%, CC1(C)CCSC(/C=C/c2ccccc2)=N1 73.3%, CCOC(=O)c1ccc(NC(=O)Cn2cnc3cc(C)c(C)cc32)cc1 33%
